We go through 49 compounds from the supplement of paper PMC12340641.

The structures appear in SMILES notation. Over roughly 1,000 compounds, “relative growth recovery (pomalidomide 10 uM = 100%, DMSO = 0%)” has its median near -1.6; the highest 2% begin near 21. This is one part of a sample in which the highest values are shown more often than they occur.

The test system of this test is HEK293FT dCK*-IKZF1. Put plainly: relative growth recovery (pomalidomide 10 uM = 100%, DMSO = 0%); higher = more growth rescue (IKZF1 fusion degradation). To be noted: compound concentration: 5 uM; AraC concentration: 0.3 uM; overnight pretreatment + 4 days AraC. As for the experimental part:
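Growth recovery screen of the molecular-glue-like (Specs) library. HEK293FT cells expressing a dCK*-IKZF1 fusion (primary) or dCK* alone (counter) were pretreated overnight with compound at 5 uM, then given 0.3 uM AraC for 4 days. Hoechst nuclei were counted by imaging. Primary: normalised to pomalidomide (100%) and DMSO (0%), mean of 2 replicates. Counter: normalised to no-AraC (100%) and AraC+DMSO (0%), single replicate.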
For the compound `Cc1cnc(Nc2cccc(C(C(=O)N(C)C)C3CCN(C(=O)C4CCCCC4)CC3)n2)s1` (centres undefined), the relative growth recovery was 1.65%.

`CCCCc1cnc(Nc2cccc(C3CCN(C(=O)C(C)(C)NC(=O)OC(C)(C)C)CC3)n2)s1`: the relative growth recovery is -15.7%.

Consider `CCCc1cnc(Nc2cccc(C3CCN(C(=O)CN)CC3)n2)s1`, for which the relative growth recovery was -15.8%.

For `COc1ccccc1CCC(=O)N1CCC(c2cccc(Nc3ncc(C)s3)n2)CC1`, the relative growth recovery was 19%.

For `Cc1csc(Nc2cccc(C3CN(C(=O)CCc4nc(C)no4)CCO3)n2)n1` (centres undefined), the relative growth recovery was 5.6%.

In the case of `COc1ccc(NC(=O)CN2CCC(c3cccc(Nc4nc(C)cs4)n3)CC2)cc1`, the relative growth recovery worked out at 32.9%.

With `CC(C)(C)C(=O)NC1(C(=O)N2CCC(c3cccc(Nc4ncc(Cl)s4)n3)CC2)CCCCC1`, the relative growth recovery was -18.6%.

Turning to `COc1ccc(Cl)c2c1[nH]c1nc(SCC(=O)Nc3ccc(Cl)cc3)nnc12`, the relative growth recovery came to 2.88%.

Take `CCOc1ccccc1OCC(=O)Nc1ccc(S(=O)(=O)Nc2ccccn2)cc1`: the relative growth recovery was -1.77%.

With `Cc1cc(C)c(S(=O)(=O)Nc2ccc(S(=O)(=O)Nc3ncccn3)cc2)c(C)c1`, the relative growth recovery amounted to 6.84%.

For the compound `O=C(O)CCOCCNc1cccc2c1C(=O)N(C1CCC(=O)NC1=O)C2=O` (centres undefined), the relative growth recovery worked out at -5.19%.

Regarding `O=C(CN1CCC(c2cccc(Nc3nccs3)n2)CC1)Nc1ccc(F)cc1`, the relative growth recovery was 9.19%.

With `O=[N+]([O-])c1ccc(S(=O)(=O)Nc2nc3ccccc3nc2Nc2ccccc2)cc1`, the relative growth recovery turned out to be 8.16%.

For `Cc1cc(C)nc(NS(=O)(=O)c2ccc(NC(=O)CSc3nc4c(cc3C#N)CCCCC4)cc2)n1`, the relative growth recovery amounted to -5.67%.

With `Cc1cnc(Nc2cccc(C3CCN(C(=O)CCn4ncc5ccccc54)CC3)n2)s1`, the relative growth recovery was -1.66%.

Consider `Cc1cc(OCC(=O)Nc2ccc(S(=O)(=O)Nc3ncccn3)cc2)ccc1Cl`, for which the relative growth recovery is -0.26%.

As for `Cc1cnc(Nc2cccc(C3(C(N)=O)CCN(C(=O)C4CCCCC4)CC3)n2)s1`, the relative growth recovery came to -18.2%.

Consider `COCCOCC(=O)Nc1ccc(S(=O)(=O)Nc2cc(C)nc(C)n2)cc1`, for which the relative growth recovery is -1.1%.

Consider `O=C(CSc1nc2cc(Cl)ccc2[nH]1)Nc1ncccn1`, for which the relative growth recovery is -1.69%.

`Cn1nccc1/C=C/C(=O)N1CCCC(c2csc(Nc3ccccn3)n2)C1` (centres undefined): the relative growth recovery turned out to be 40.9%.

Turning to `Cc1cnc(Nc2cccc(C3CN(C(=O)CN(CCC(C)C)c4ccccc4)CCO3)n2)s1` (centres undefined), the relative growth recovery is -3.83%.

Take `Cc1ccc(C(C)C)c(OCC(=O)Nc2ccc(S(=O)(=O)Nc3ccccn3)cc2)c1`: the relative growth recovery is -1.57%.

Consider `CCC(C)(C)C(=O)Nc1ccc(S(=O)(=O)Nc2ncccn2)cc1`, for which the relative growth recovery was -5.08%.

For the compound `O=S(=O)(Nc1ccc(S(=O)(=O)Nc2ncccn2)cc1)c1ccc(Cl)cc1`, the relative growth recovery was -4.2%.

Consider `Cc1cnc(C(=O)N2CCCC2c2cccc(Nc3nc(C)c(C)s3)n2)cn1` (centres undefined), for which the relative growth recovery is 4.79%.

With `CC(=O)N1CCCC(c2csc(Nc3ccccn3)n2)C1` (centres undefined), the relative growth recovery is -1.67%.

Turning to `Cc1cc(NS(=O)(=O)c2ccc(NC(=O)CCCOc3ccc(Cl)cc3)cc2)nc(C)n1`, the relative growth recovery was -1.54%.

With `Cc1cnc(Nc2cccc(C3CN(C(=O)C4CC4c4ccc(Cl)cc4)CCO3)n2)s1` (centres undefined), the relative growth recovery came out at 28.4%.

As to `Cn1nccc1/C=C/C(=O)N1CCC(c2cc3ccccc3c(Nc3nccs3)n2)CC1`, the relative growth recovery is -16.9%.

`COc1ccc(C(=O)Nc2ccc(S(=O)(=O)Nc3ccccn3)cc2)cc1`: the relative growth recovery was -5.12%.

Turning to `CCCCCOC(=O)c1ccc(N2C(=O)c3ccc(Oc4ccc(N)cc4)cc3C2=O)cc1`, the relative growth recovery was 1.57%.

With `COCCNC(=O)C1(c2cccc(Nc3ncc(C)s3)n2)CCN(C(=O)C2CCCCC2)CC1`, the relative growth recovery was -5.38%.

As to `COCC(=O)N1CCC(c2cccc(Nc3ncc(C)s3)n2)CC1`, the relative growth recovery is -19.4%.

For the compound `Cc1cc(C)nc(NS(=O)(=O)c2ccc(NC(=O)c3oc4ccccc4c3C)cc2)n1`, the relative growth recovery was -2.64%.

Turning to `Cc1ccnc(NS(=O)(=O)c2ccc(NC(=O)c3ccc(C)c(C)c3)cc2)n1`, the relative growth recovery was determined as 1.75%.

Turning to `Cc1nc(Nc2cccc(C3CCCN3C(=O)c3ccc(=O)n(C)n3)n2)sc1C` (centres undefined), the relative growth recovery is 5.83%.

Turning to `Cc1cnc(Nc2cccc(C3CCN(C(=O)C4(NC(=O)C(C)(C)C)CCCCC4)CC3)n2)s1`, the relative growth recovery is -12.6%.

With `Cc1cc(C)nc(NS(=O)(=O)c2ccc(NC(=S)NC(=O)c3ccc(F)c(F)c3)cc2)n1`, the relative growth recovery is -2.13%.

Regarding `Cc1cnc(Nc2cccc(C3CN(C(=O)C4CCCC4)CCO3)n2)s1` (centres undefined), the relative growth recovery is -12.3%.

Regarding `Cn1cc(/C=C/C(=O)N2CCC(c3cc4ccccc4c(Nc4nccs4)n3)CC2)cn1`, the relative growth recovery stood at -18.7%.

As for `Cc1cnc(Nc2cccc(C3CCN(C(=O)CC4CCCCC4)CC3)n2)s1`, the relative growth recovery turned out to be -13.5%.

For the compound `Cc1cc(C)nc(NS(=O)(=O)c2ccc(NC(=O)COc3ccc(Cl)cc3)cc2)n1`, the relative growth recovery amounted to 3.77%.

Take `CC(=O)Nc1cccc(-c2csc(Nc3cccc(C)n3)n2)c1`: the relative growth recovery was 5.18%.

For the compound `CCCc1cnc(Nc2cccc(C3(CO)CCN(C(=O)C4CCCCC4)CC3)n2)s1`, the relative growth recovery was -17%.

For `Cc1ccnc(NS(=O)(=O)c2ccc(NC(=O)C34CC5CC(CC(C5)C3)C4)cc2)n1`, the relative growth recovery is -6.07%.

In the case of `O=C(Cc1cccs1)Nc1ccc(Oc2ccc3c(c2)C(=O)N(c2ccc(O)cc2)C3=O)cc1`, the relative growth recovery is -1.26%.

Take `O=C1CCC(N2C(=O)c3cccc(NC[C@H]4CC[C@H](C(=O)O)CC4)c3C2=O)C(=O)N1` (some centres undefined): the relative growth recovery worked out at 50.3%.

Turning to `CC(=O)Nc1ccc(-c2csc(Nc3cccc(C)n3)n2)cc1`, the relative growth recovery turned out to be 0.905%.

With `Cc1csc(Nc2cccc(C3CN(CC(=O)NCc4ccccn4)CCO3)n2)n1` (centres undefined), the relative growth recovery was 8.57%.
